Measured values: PubChem BioAssay AID2314 (National Center for Advancing Translational Sciences (NCATS), 2010)
About 37,000 (12%) of roughly 300,000 compounds were called active. No stated cut-off is given here; in the data, active means max response mostly above about 13% (no sharp cut-off); inactive means mostly below about 14%. This excerpt belongs to a sample that is enriched for actives.

Assay: Cycloheximide Counterscreen for Small Molecule Inhibitors of Shiga Toxin; further: read at 38.3 µM for the half of the compounds with a filed dose; 0% is about no effect
Details: cell reporter, cycloheximide protein synthesis inhibition counterscreen; stronger effect = higher value
In the case of `CC1=NN(Cc2ccccc2)C(=O)/C1=C/c1ccc(N(C)C)cc1`, the max response is reported as 3.72% (inactive).
In the case of `COc1ccc(CCNC(=O)C(=O)Nc2ccc3nc4n(c(=O)c3c2)CCCCC4)cc1OC`, the max response is reported as -0.998% (inactive).
With `COC(=O)c1sccc1NS(=O)(=O)c1ccc(F)cc1F` the max response was -6.38% (inactive).
With `Cc1cccc([C@@H]2[C@@H]3C(=O)N(C)C(=O)[C@@H]3[C@@H]3C(=O)Nc4ccccc4C(=O)N23)c1` the max response was 1.14% (inactive).
With `O=C(O)c1ccc(OCC2CCCO2)cc1` (configuration not stated) the max response was -2.17% (inactive).
In the case of `COc1ccc(Br)cc1C(=O)Nc1cccc(C)c1C`, the max response is reported as -3.3% (inactive).
With `CCOc1cc(-c2cc(-c3ccc(NC(C)=O)cc3)nc(N)c2C#N)ccc1O` the max response was -3.59% (inactive).
With `CCCCCCCCCOC1OC(CO)C(O)C(O)C1NC(C)=O` (configuration not stated) the max response was 2.49% (inactive).
For `CN1CCN(CCCCOc2ccccc2-c2ccccc2)CC1`, the max response was -2.52% (inactive).
With `Cc1ccc(/C=N/NC(=O)CN2CCN(Cc3ccccc3)CC2)s1` the max response was 8.96% (inactive).
With `O=C(N/C(=C\c1ccc([N+](=O)[O-])cc1)C(=O)N1CCOCC1)c1cccc(Br)c1` the max response was 0.841% (inactive).
For `CC(C)[C@@H](C(=O)O)N(Cc1cccc(CN([C@H](C(=O)O)C(C)C)S(C)(=O)=O)c1)S(C)(=O)=O`, the max response was -2.74% (inactive).
With `O=C(c1ccco1)N1CCN(c2cccc(Cl)c2)CC1` the max response was 23.2% (active).
In the case of `Cc1ccc(N=C2NC(=O)c3cccc([N+](=O)[O-])c32)cc1`, the max response is reported as 37.1% (active).
With `CCOC(=O)N1CCN(C(=O)C(C)NC(=O)c2ccco2)CC1` (configuration not stated) the max response was 1.53% (inactive).
With `CCCCCN1CC(O)=C(c2nc(-c3ccc(Cl)cc3)cs2)C1=N` the max response was -0.837% (inactive).
In the case of `CCOc1ccc(CN2CCN(CCCc3ccccc3)C(CCO)C2)cc1` (configuration not stated), the max response is reported as -3% (inactive).
In the case of `CCCOc1ccc(C(=O)NCCc2ccccc2)cc1`, the max response is reported as 27% (active).
In the case of `Cc1nn(C)cc1C(=O)NNC(=S)Nc1ccc(Cl)cc1`, the max response is reported as -3.2% (inactive).
In the case of `CCOC(=O)N1CCN(C(=O)C(=O)Nc2sc3c(c2C#N)CC(C)(C)OC3)CC1`, the max response is reported as -4.16% (inactive).
In the case of `COc1ccc(CCNC(=O)CN2C(=O)COc3ccc(S(=O)(=O)N4CCCC4)cc32)cc1OC`, the max response is reported as -2.34% (inactive).
With `O=c1c(-c2ccc(Cl)cc2)[n+]([O-])c2ccccc2n1OCc1nc2ccccc2[nH]1` the max response was 24.8% (active).
In the case of `O=C(Nc1cccc(Cl)c1)c1cc(S(=O)(=O)N2CCCCC2)c[nH]1`, the max response is reported as 1.01% (inactive).
In the case of `Cc1cc(=O)[nH]c(N/N=C/c2c(C)nn(-c3ccccc3Cl)c2Cl)n1`, the max response is reported as 10.2% (active).
With `O=C(C1CC(=O)N(C2CCCCC2)C1)N1CCN(c2ccccc2)CC1` (configuration not stated) the max response was -1.46% (inactive).
In the case of `CC(=O)NC(CC(=O)Nc1nc(-c2ccccc2)c(C(C)=O)s1)c1ccccc1` (configuration not stated), the max response is reported as -6.12% (inactive).
With `Cc1ccc(C(=O)N/C(=C/c2cccs2)C(=O)N2CCCCC2)cc1` the max response was 13.7% (inactive).
